23 compounds from PubChem BioAssay (NCATS) can be followed below.

Records with an inconclusive call do not appear. Unmarked numbers belong to inactive results. Activity calls are given as the source filed them. Calls follow the shape of the dose curve; as a rule, active = well fitted inhibition curve with a large enough effect; inconclusive = small, poorly fitted or top-dose-only effect; inactive = flat fitted curve, though single readings scatter.
% is scaled to controls: 0 for no effect and ±100 for the full control effect.

Chain of Calcium and integrin-binding protein 1 (Homo sapiens) (Q99828 whole entry, looked up): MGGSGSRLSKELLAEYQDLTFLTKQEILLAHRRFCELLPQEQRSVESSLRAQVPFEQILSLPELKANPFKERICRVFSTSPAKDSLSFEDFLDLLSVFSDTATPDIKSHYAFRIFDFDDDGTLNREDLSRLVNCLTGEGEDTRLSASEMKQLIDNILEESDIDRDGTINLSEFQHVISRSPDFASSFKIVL

This experiment addresses Calcium and integrin-binding protein 1 (Homo sapiens) (UniProt Q99828). As to the kind of experiment: Primary qHTS for Identification of Calcium Integrin Binding Protein 1 (CIB1) Competitor (AID 1508620).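 Also: GST tagged CIB1 binding a fluorescein labelled alphaIIb integrin peptide tracer; top concentration of the series differs between compounds.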 To be noted: CIB1-GST / FITC-alphaIIb peptide fluorescence polarization; series mostly up to 114 µM; activity change, negative = inhibition: at the top concentration. In a few lines:
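CIB1-GST (1 uM final) and compound incubated 15 min at room temperature before adding FITC-alphaIIb peptide tracer (100 nM final). Competition for binding read by fluorescence polarization (ex 480, em 540) after another 15 min at room temperature.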
(In qHTS, concentration-response curves come from the screen itself.)
With `CC(C)(C)OC(=O)N1CCN(c2ccc(OCc3ccc(-c4ccc(C#N)cc4)o3)cc2)CC1`, the “activity change, negative = inhibition” value was -9.52%.
With `COc1cc(O)c(C(CC(=O)N2CCC(Cc3ccccc3)CC2)c2ccc(C)cc2)c(OC)c1` (stereo not drawn), the “activity change, negative = inhibition” value was 1.79% [at 228 µM].
As to `Cc1ccc(C(=O)Nc2ccc(N3CCCCC3)cc2)cc1`, the “activity change, negative = inhibition” value was 1.78%.
Consider `Cc1cc(NS(=O)(=O)c2ccc(NC(=O)Cc3ccc(C)c(C)c3)cc2)no1`, for which the “activity change, negative = inhibition” value was -16.3%.
Still for that read-out and setting: for `O=C(Cc1ccc(Cl)c(Cl)c1)Nc1ccc([S+](=O)([O-])Nc2cccc([N+](=O)[O-])c2)cc1` the value was -8.85%; for `Cc1cc(NS(=O)(=O)c2ccc(N(C)C(=O)Cc3ccc(Cl)c(Cl)c3)cc2)no1`, -10.6%.
Same read-out and setting: for `O=C(Nc1cccnc1)C1CCCCC1` the value was 8.16%; for `c1cncc(CNc2ncnc3ccc(-c4ccc5c(c4)OCCO5)cc23)c1`, 8.08%.
The same measure, in the same setting: for `NC(=O)C1CCN(c2ncc(-c3ccc4c(c3)OCCO4)s2)CC1` the value was 1.43%.
For `Oc1ccc(CNc2cccc(C(F)(F)F)c2)c2cccnc12`, the “activity change, negative = inhibition” value is 15%.
On the same count and under the same terms, for `Cc1nc(NCc2ccc(-c3cccnc3)cc2)c2ccccc2n1` the value was 4.01%; for `COc1ccc(O)c(-c2nc3ccccc3c(=O)n2Cc2ccccc2)c1`, 2.78%; for `COc1ccc(C2c3c(ncn(CCCc4ccccc4)c3=N)Oc3ccc4ccccc4c32)cc1OC` (stereo not drawn), 0.508%.
For the compound `Cc1ccnc(NC(=S)N[C@H]2CCN(c3cccc(C(F)(F)F)c3)C2)c1`, the “activity change, negative = inhibition” value was -4.59%.
Still for that read-out and setting: then `Cc1ccc(CCCn2c(CCNC(=O)C3CCCCC3)nc3ccccc32)cc1`, with -0.956%.
Same read-out and setting: then `O=C1CCc2cc(S(=O)(=O)Nc3cccnc3)ccc2N1`, with 5.83%; and `N#Cc1c(-c2cccc(Cl)c2)no[n+]1[O-]`, with -0.861%; and `CC(C)(C)OC(=O)N1CCN(c2ccc(NCc3ccc(-c4ccc(C(C)(C)C)cc4)o3)cc2)CC1`, with 4.2%.
As for `O=C(O)c1ccc(-c2noc(-c3ccccc3F)n2)cc1`, the Potency entry was “inactive”.
For `CC(C)(C)OC(=O)N1CCN(c2ccc(NCc3ccc(-c4ccccc4F)o3)cc2)CC1`, the “activity change, negative = inhibition” value was 2.79%.
`O=S(=O)(c1ccc2c(c1)OCO2)N1CCN(S(=O)(=O)c2c(F)cccc2F)CC1`: the “activity change, negative = inhibition” value was 1.85%.
As for `Cc1cccc(-n2cnc3cc(C(=O)NC(C)(C)C)ccc32)c1`, the “activity change, negative = inhibition” value is 4.18%.
`CN(C)c1ccc2nc(NC(=S)N3CCN(c4cccc(C(F)(F)F)c4)CC3)sc2c1`: the “activity change, negative = inhibition” value was 3.2%.
